Measured values as given in the supplement of paper PMC9135407.
Values joined by “and” are separate entries in the source; they are usually repeats but may differ in a detail not shown here. Identical values can stand only once. Counter-ions that a name gives are not always drawn. The whole screen tested about 5,800 compounds, of which about 620 (11%) showed activity. What follows is part of a selection rich in actives, with near analogues and random picks from the rest. A number with no mark means an inactive call.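 Rule for the calls: active = score above a cut-off or among the top three wells of a plate; in these data no inactive exceeds 0.85.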

Tested on: primary human hepatic stellate cells (donor 1)
Experiment: scaled lipid accumulation score (0 = DMSO-like, 1 = nortriptyline-like); higher = stronger HSC inactivation (lipid re-accumulation), active = hit call of the paper
Settings: 48 h
[1] = library stock concentration: 3.33 mM
[2] = library stock concentration: 10 mM
[3] = library stock concentration: 1 mM
[4] = library stock concentration: 80 uM
[5] = library stock concentration: 400 uM
[6] = library stock concentration: 2 mM

c1ccc(CNc2nc(NCc3ccccc3)c3ccccc3n2)cc1
scaled lipid accumulation score [1]: 0.706 | scaled lipid accumulation score [2]: 0.074

CC(=O)NCCCCCC(=O)O [Acexamic acid]
scaled lipid accumulation score [2]: 0.236

CC(C)CCOc1ccc(NC(=S)Nc2ccc(OCCC(C)C)cc2)cc1 [Thiocarlide]
scaled lipid accumulation score [3]: ≤ 0

CN1C(=O)CC[C@H]1c1cccnc1 [Cotinine]
scaled lipid accumulation score [2]: ≤ 0 | scaled lipid accumulation score (library stock concentration: 11.3 mM): ≤ -0.001

CN1C(=O)CC[C@H]1c1cccnc1 [(-)-Cotinine]
scaled lipid accumulation score [2]: ≤ 0 and 0.057

CN1C(=O)CC[C@H]1c1cccnc1 [Cotinine (-)]
scaled lipid accumulation score: ≤ 0

O=c1ccc2ccccc2o1 [Coumarin]
scaled lipid accumulation score [1]: ≤ 0 | scaled lipid accumulation score [2]: ≤ 0 and 0.012

O=Nc1ccc2oc(=O)ccc2c1 [6-Nitroso-1,2-benzopyrone]
scaled lipid accumulation score [2]: 0.9 (active)

O=c1ccc2cc(O)c(O)cc2o1 [Esculetin]
scaled lipid accumulation score: ≤ 0 | scaled lipid accumulation score [2]: ≤ 0

CC(C)n1c(/C=C/C(O)CC(O)CC(=O)O)c(-c2ccc(F)cc2)c2ccccc21 (centres undefined) [fluvastatin]
scaled lipid accumulation score [2]: 0.549

CC(C)n1c(/C=C/C(O)CC(O)CC(=O)O)c(-c2ccc(F)cc2)c2ccccc21 (centres undefined) [Fluvastatin Sodium]
scaled lipid accumulation score [1]: 0.188 | scaled lipid accumulation score [2]: 0.219

CC(C)n1c(/C=C/C(O)CC(O)CC(=O)O)c(-c2ccc(F)cc2)c2ccccc21 (centres undefined) [Fluvastatin sodium salt]
scaled lipid accumulation score: 0.403

COc1cc(C)c(Cc2cnc(N)nc2N)cc1OC
scaled lipid accumulation score [2]: ≤ 0

CCN(CCO)CCCC(C)Nc1ccnc2cc(Cl)ccc12 (centres undefined) [Hydroxychloroquine sulfate]
scaled lipid accumulation score [2]: 0.161

CCN(CC)Cc1cc(Nc2ccnc3cc(Cl)ccc23)ccc1O.Cl.Cl.O.O [Amodiaquin dihydrochloride dihydrate]
scaled lipid accumulation score: 1.22 (active)

O=C(OCC(O)CO)c1ccccc1Nc1ccnc2cc(Cl)ccc12 (centres undefined) [Glafenine]
scaled lipid accumulation score [2]: ≤ 0

O=C(OCC(O)CO)c1ccccc1Nc1ccnc2cc(Cl)ccc12 (centres undefined) [Glafenine hydrochloride]
scaled lipid accumulation score: ≤ 0

CCN(CC)CCCC(C)Nc1ccnc2cc(Cl)ccc12 (centres undefined) [Chloroquine phosphate]
scaled lipid accumulation score (library stock concentration: 6.3 mM): 0.285

CCN(CC)CCCC(C)Nc1ccnc2cc(Cl)ccc12 (centres undefined) [Chloroquine diphosphate]
scaled lipid accumulation score: 0.679 | scaled lipid accumulation score [2]: ≤ 0 and 0.428

Clc1ccc2c(N3CCN(CCCN4CCN(c5ccnc6cc(Cl)ccc56)CC4)CC3)ccnc2c1 [Piperaquine tetraphosphate tetrahydrate]
scaled lipid accumulation score [2]: 0.316

Cc1nc2cc3nc(-c4cccs4)cnc3cc2n1C
scaled lipid accumulation score [1]: ≤ 0

Cc1csc(-c2nnc(Nc3ccc(Oc4ncccc4-c4ccnc(N)n4)cc3)c3ccccc23)c1
scaled lipid accumulation score [1]: ≤ 0 | scaled lipid accumulation score [2]: ≤ 0

CCCCCCCCCCCCCCCCC/C=C/C(=O)O [.DELTA.2-trans Eicosenoic Acid]
scaled lipid accumulation score [3]: ≤ 0

Cc1oncc1C(=O)Nc1ccc(C(F)(F)F)cc1 [Leflunomide]
scaled lipid accumulation score: ≤ 0 | scaled lipid accumulation score [4]: 0.045 | scaled lipid accumulation score [5]: ≤ 0 | scaled lipid accumulation score [6]: ≤ 0 | scaled lipid accumulation score [1]: ≤ 0

O=C(Nc1ccc([N+](=O)[O-])cc1Cl)c1cc(Cl)ccc1O [Niclosamide] [listing 1 of 2 here]
scaled lipid accumulation score: 0.776

O=C(Nc1ccc([N+](=O)[O-])cc1Cl)c1cc(Cl)ccc1O [Niclosamide] [listing 2 of 2 here]
scaled lipid accumulation score (library stock concentration: 6.1 mM): 1.15 (active) | scaled lipid accumulation score [2]: 1.08 (active)

O=C(Nc1cc(C(F)(F)F)cc(C(F)(F)F)c1)c1cc(Cl)ccc1O [listing 1 of 3 here]
scaled lipid accumulation score [2]: 1.61 (active)

O=C(Nc1cc(C(F)(F)F)cc(C(F)(F)F)c1)c1cc(Cl)ccc1O [listing 2 of 3 here]
scaled lipid accumulation score [2]: 1.1 (active)

O=c1oc(-c2ccc(C(F)(F)F)cc2)nn1Cc1cc(Cl)ccc1O
scaled lipid accumulation score [2]: 0.172

O=C(Nc1ccccc1)c1ccccc1O [Salicylanilide]
scaled lipid accumulation score [1]: ≤ 0 | scaled lipid accumulation score (library stock concentration: 9.4 mM): 0.019 | scaled lipid accumulation score [2]: 0.041

O=C(Nc1cc(C(F)(F)F)cc(C(F)(F)F)c1)c1cc(Cl)ccc1O [listing 3 of 3 here]
scaled lipid accumulation score [1]: 0.722

O=C(Nc1ccccc1)c1cc([N+](=O)[O-])ccc1Cl
scaled lipid accumulation score [3]: ≤ 0 | scaled lipid accumulation score [1]: 0.023 | scaled lipid accumulation score [2]: ≤ 0 and 0.358 and 0.105

O=C(Nc1cc(C(F)(F)F)cc(C(F)(F)F)c1)c1cc(Cl)ccc1O [IKK-2 Inhibitor V]
scaled lipid accumulation score [1]: ≤ 0

C[C@]12CC[C@@H]3c4ccc(O)cc4CC[C@H]3[C@@H]1C[C@H](O)[C@@H]2O
scaled lipid accumulation score [2]: ≤ 0

O=C1CCC(c2ccc(-n3ccnc3)cc2)=NN1 [Imazodan]
scaled lipid accumulation score [2]: ≤ -0.07

CC(C)n1cnc2c(NCc3ccccc3)nc(NCCCO)nc21 [Bohemine]
scaled lipid accumulation score [4]: ≤ -0.001 | scaled lipid accumulation score [5]: ≤ -0.001 | scaled lipid accumulation score [6]: ≤ -0.001 | scaled lipid accumulation score [1]: ≤ 0 | scaled lipid accumulation score [2]: 0.099

Cc1cc(OCc2nnc(SC3CCCC3)n2-c2cccnc2)ccc1-c1ccc(S(C)(=O)=O)cc1
scaled lipid accumulation score [1]: 0.619 | scaled lipid accumulation score [2]: 0.187

CN(C)[C@@H]1C(O)=C(C(=O)NCN2CCCC2)C(=O)[C@@]2(O)C(O)=C3C(=O)c4c(O)cccc4[C@@](C)(O)[C@H]3C[C@@H]12
scaled lipid accumulation score [2]: ≤ 0

CN(C)[C@@H]1C(O)=C(C(=O)NCN2CCCC2)C(=O)[C@@]2(O)C(O)=C3C(=O)c4c(O)cccc4[C@@](C)(O)[C@H]3C[C@@H]12 [Rolitetracycline]
scaled lipid accumulation score: ≤ 0

CC(=O)N(OCc1ccccc1)[C@H]1c2cc(C#N)ccc2OC(C)(C)[C@H]1O
scaled lipid accumulation score [2]: ≤ 0

N[C@@H]1CCN(O)C1=O
scaled lipid accumulation score [2]: ≤ 0

CCCCCCCCCCCCCCCC(=O)NC[C@@H](C)O [R-Palmitoyl-(2-methyl) Ethanolamide]
scaled lipid accumulation score [3]: ≤ 0

COc1ccc2c(c1OC)C(=O)O[C@@H]2[C@H]1c2c(cc3c(c2OC)OCO3)CCN1C [Noscapine hydrochloride]
scaled lipid accumulation score (library stock concentration: 4.4 mM): 0.008 | scaled lipid accumulation score [2]: 0.011 and 0.074

COc1ccc2c(c1OC)C(=O)O[C@@H]2[C@H]1c2c(cc3c(c2OC)OCO3)CCN1C [Noscapine hydrchloride]
scaled lipid accumulation score [2]: ≤ -0.055

COc1ccc2c(c1OC)C(=O)O[C@@H]2[C@H]1c2c(cc3c(c2OC)OCO3)CCN1C [Noscapine]
scaled lipid accumulation score: ≤ 0

COc1cc2c3cc1Oc1c(OC)c(OC)cc4c1[C@@H](Cc1ccc(OC(=O)c5ccc([N+](=O)[O-])cc5)c(c1)Oc1ccc(cc1)C[C@@H]3N(C)CC2)N(C)CC4 [E6 berbamine]
scaled lipid accumulation score (library stock concentration: 6.6 mM): 0.933 (active)

COc1cc2c3cc1Oc1cc(ccc1O)C[C@@H]1c4c(cc(OC)c(O)c4Oc4ccc(cc4)C[C@@H]3N(C)CC2)CC[N+]1(C)C [Tubocurarine chloride]
scaled lipid accumulation score (library stock concentration: 3.1 mM): ≤ 0

COc1ccc2cc1Oc1ccc(cc1)C[C@@H]1c3c(cc4c(c3Oc3cc5c(cc3OC)CCN(C)[C@H]5C2)OCO4)CCN1C [Cepharanthine]
scaled lipid accumulation score [1]: 1.03 (active)

COc1ccc2cc1Oc1ccc(cc1)C[C@H]1c3c(cc4c(c3Oc3cc5c(cc3OC)CCN(C)[C@@H]5C2)OCO4)CCN1C [Cepharanthine] [listing 1 of 2 here]
scaled lipid accumulation score [2]: 0.689

COc1cc2c(cc1OC)[C@@H]1Cc3ccc(OC)c(OC)c3CN1CC2 [Rotundine]
scaled lipid accumulation score [1]: ≤ 0 | scaled lipid accumulation score [2]: ≤ 0

COc1cc2c(c(OC)c1OC)-c1c(cc3c(c1OC)OCO3)CC(C)C(C)C2 (centres undefined) [Schisandrin B (Sch B)]
scaled lipid accumulation score [1]: ≤ 0 | scaled lipid accumulation score [2]: ≤ -0.001

COc1ccc2cc1Oc1ccc(cc1)C[C@H]1c3c(cc4c(c3Oc3cc5c(cc3OC)CCN(C)[C@@H]5C2)OCO4)CCN1C [Cepharanthine] [listing 2 of 2 here]
scaled lipid accumulation score [2]: 0.944 (active)

COc1ccc2cc1Oc1ccc(cc1)C[C@H]1c3cc(c(OC)cc3CCN1C)Oc1c(OC)c(OC)cc3c1[C@H](C2)N(C)CC3 [Tetrandrine]
scaled lipid accumulation score: 0.685 | scaled lipid accumulation score [1]: 0.783 | scaled lipid accumulation score [2]: 0.45

COc1ccc2cc1Oc1ccc(cc1)C[C@H]1c3cc(c(OC)cc3CCN1C)Oc1c(OC)c(OC)cc3c1[C@H](C2)N(C)CC3 [Tetrandine]
scaled lipid accumulation score (library stock concentration: 8 mM): 0.535

Cc1cc(C(N)=O)ccc1-n1c(CCC(=O)O)ccc1-c1ccc(-n2ccnc2)cc1
scaled lipid accumulation score [1]: ≤ -0.009 | scaled lipid accumulation score [2]: ≤ 0

O=C(O)c1ccc2c(c1)CCCC2 [5,6,7,8-tetrahydro-2-Naphthoic Acid]
scaled lipid accumulation score [3]: ≤ 0

CS(=O)(=O)c1ccc(Cn2c3c(c4cc(F)cc(F)c42)CCCC3CC(=O)O)cc1 (centres undefined)
scaled lipid accumulation score [2]: ≤ -0.006

O=C(O)c1ccc2c(c1)nc(Nc1cccc(Cl)c1)c1ccncc12
scaled lipid accumulation score [5]: ≤ -0.005 | scaled lipid accumulation score [6]: ≤ -0.005 | scaled lipid accumulation score [2]: ≤ -0.005

O=C(O)c1ccc2c(c1)nc(Nc1cccc(Cl)c1)c1ccncc12 [CX-4945 (Silmitasertib)]
scaled lipid accumulation score [1]: ≤ 0 | scaled lipid accumulation score [2]: ≤ 0

OC[C@H]1O[C@H]([S-])[C@H](O)[C@@H](O)[C@@H]1O.[Au+] [Aurothioglucose]
scaled lipid accumulation score (library stock concentration: 5.1 mM): 0.336 | scaled lipid accumulation score [2]: 0.397

Oc1cc(O)c2c(c1)O[C@H](c1ccc(O)c(O)c1)[C@@H](O)C2 (racemic) [Catechin-(+,-) hydrate]
scaled lipid accumulation score: ≤ 0

CCCCCCCCCCCCCCCCOCC(CO)OC (centres undefined) [1-Hexadecyl-2-O-methyl-glycerol]
scaled lipid accumulation score [3]: 0.003

CCCCC(C)(C)[C@H](O)C=C[C@H]1[C@H](O)CC(=O)[C@@H]1CCCCCCC(=O)O [16,16-dimethyl Prostaglandin E1]
scaled lipid accumulation score [3]: ≤ 0
